Measured values from the supplement of paper PMC10127200.
Where a name gives a salt, the structure may show the parent alone.

Experiments:
Experiment in all cases: Euclidean distance of Cell Painting phenotypic profile (signed KS, 77 features) to DMSO centroid (dimensionless distance); 5 or 10 uM (library dependent); higher = stronger phenotypic change vs DMSO (phenoactivity)
Settings in all cases: 48 h
786-O = test system: 786-O
Procedure, shortened: (§1)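 Phenoactivity is defined as the Euclidean distance from a compound profile to the median vehicle profile. Each profile comprised 77 Harmony features, scored as signed Kolmogorov-Smirnov statistics versus same-plate vehicle wells, then plate-position corrected, correlation-weighted and replicate-averaged at the top dose. Five cancer lines and one healthy fibroblast line were exposed to library compounds for 48 h at 10 or 5 uM (0.1% DMSO final).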

A549 = test system: A549
Procedure, shortened: as §1

DU145 = test system: DU145
Procedure, shortened: as §1

FB = test system: FB
Procedure, shortened: as §1

HEPG2 = test system: HEPG2
Procedure, shortened: as §1

OVCAR4 = test system: OVCAR4
Procedure, shortened: as §1

Compound | Euclidean distance (786-O) | Euclidean distance (A549) | Euclidean distance (DU145) | Euclidean distance (FB) | Euclidean distance (HEPG2) | Euclidean distance (OVCAR4)
C[C@H](NC(=O)[C@@H](O)c1cc(F)cc(F)c1)C(=O)N[C@@H]1C(=O)N(C)c2ccccc2-c2ccccc21 | 1.22 | 1.36 | 1.05 | 0.939 | 0.864 | 1.42
CC[C@H]1OC(=O)[C@H](C)[C@@H](O[C@H]2C[C@@](C)(OC)[C@@H](O)[C@H](C)O2)[C@H](C)[C@@H](O[C@@H]2O[C@H](C)C[C@H](N(C)C)[C@H]2O)[C@](C)(O)C[C@@H](C)CN[C@H](C)[C@@H](O)[C@]1(C)O [Azathramycin] | 1.51 | 0.559 | 0.734 | 0.693 | 1.08 | 0.873
C#C[C@]1(O)CC[C@H]2[C@@H]3CCC4=CCCC[C@@H]4[C@H]3CC[C@@]21C [Lynestrenol] | 1.13 | 1.3 | 1.48 | 1.17 | 0.777 | 1.41
O=C1Cc2cc(CCN3CCN(c4nsc5ccccc45)CC3)c(Cl)cc2N1 [Ziprasidone HCl] | 1.99 | 1.47 | 1.15 | 1.3 | 0.985 | 1.64
Cc1c(C(=O)N2CCOc3ccc(-c4ccc(N)nc4)cc3C2)ccc(S(C)(=O)=O)c1F | 2.49 | 2.65 | 1.99 | 3.46 | 2.59 | 3.43
CCN(CC)CCOC(=O)c1ccc(N)cc1 [Procaine HCl] | 0.661 | 0.741 | 0.744 | 0.877 | 0.478 | 0.916
O=C(NNc1nc2cc(F)ccc2n2cccc12)c1cnccn1 | 3.74 | 2.78 | 2.25 | 3.85 | 2.84 | 5.56
O=P(O)(O)C(O)(Cn1ccnc1)P(=O)(O)O [Zoledronic Acid] | 0.951 | 1.23 | 0.9 | 1.37 | 2.13 | 1.11
CC(O)c1cc(C(=O)N[C@@H](C)Cn2ccc(-c3ccc(C#N)c(Cl)c3)n2)n[nH]1 (some centres undefined) [Darolutamide (ODM-201)] | 0.846 | 0.505 | 1.04 | 1.05 | 0.543 | 0.668
CN(CCOc1ccc(CC2SC(=O)NC2=O)cc1)c1ccccn1 (centres undefined) [Rosiglitazone maleate] | 0.964 | 0.896 | 1.89 | 1.31 | 0.95 | 1.34
COc1cc(Nc2ncc(F)c(Nc3ccc4c(n3)N(COP(=O)(O)O)C(=O)C(C)(C)O4)n2)cc(OC)c1OC [R788 (Fostamatinib) Disodium] | 1.37 | 2.39 | 2.15 | 3.19 | 0.696 | 2.19
N#C[C@@H]1CCCN1C(=O)CNC12CC3CC(CC(O)(C3)C1)C2 [Vildagliptin (LAF-237)] | 1.09 | 1.02 | 1.43 | 0.918 | 0.836 | 1.21
Cc1onc(-c2ccccc2Cl)c1C(=O)N[C@@H]1C(=O)N2[C@@H]1SC(C)(C)[C@@H]2C(=O)O [Cloxacillin Sodium] | 0.711 | 0.744 | 0.6 | 0.941 | 1.02 | 1.39
CCC[S+]([O-])c1ccc2[nH]c(NC(=O)OC)nc2c1 (centres undefined) [Albendazole Oxide] | 1.29 | 1.23 | 0.768 | 0.918 | 0.943 | 1.26
Cc1ccc(S(=O)(=O)Cc2nc(-c3ccc(C(=O)NCc4cccnc4)cc3)oc2C)cc1 | 3.04 | 2.65 | 2.6 | 1.11 | 1.68 | 2.14
O=C(O)Cc1ccccc1Nc1c(Cl)cccc1Cl [Diclofenac acid] | 0.971 | 0.349 | 2.62 | 0.749 | 0.668 | 0.711
CN1CCC(=C2c3ccccc3C=Cc3ccccc32)CC1 [Cyproheptadine hydrochloride] | 0.781 | 1.06 | 1.24 | 1.89 | 2.26 | 0.968

Compound | Euclidean distance (786-O) | Euclidean distance (A549) | Euclidean distance (DU145) | Euclidean distance (FB) | Euclidean distance (HEPG2) | Euclidean distance (OVCAR4)
O=C(NCc1ccncc1)C12CC3CC(C1)CC(c1ccc(Cl)cc1)(C3)C2 | 1.47 | 1.24 | 1.1 | 0.743 | 0.955 | 0.981
CNC(=O)c1cc(Oc2ccc(NC(=O)Nc3ccc(Cl)c(C(F)(F)F)c3)c(F)c2)ccn1 [Regorafenib Monohydrate] | 2.14 | 2.35 | 1.71 | 1.8 | 1.82 | 1.76
COc1ccc2c3c1O[C@H]1C[C@@H](O)C=C[C@@]31CCN(C)C2 [Galanthamine] | 0.802 | 1.14 | 0.605 | 0.959 | 0.423 | 0.852
CCN(CC)C(=O)/C(C#N)=C/c1cc(O)c(O)c([N+](=O)[O-])c1 [Entacapone] | 0.439 | 0.512 | 0.513 | 1.1 | 0.422 | 0.77
COCCCOc1ccnc(C[S+]([O-])c2nc3ccccc3[nH]2)c1C (centres undefined) [Rebeprazole sodium] | 0.719 | 0.641 | 0.763 | 1.22 | 1.54 | 0.777
CC[C@H]1OC(=O)[C@H](C)[C@@H](O[C@H]2C[C@@](C)(OC)[C@@H](O)[C@H](C)O2)[C@H](C)[C@@H](O[C@@H]2O[C@H](C)C[C@H](N(C)C)[C@H]2O)[C@](C)(O)C[C@@H](C)CN(C)[C@H](C)[C@@H](O)[C@]1(C)O [Azithromycin Dihydrate] | 1.29 | 1.33 | 1.5 | 1.18 | 1.71 | 1.15
Nc1ccccc1NC(=O)c1ccc(CNC(=O)OCc2cccnc2)cc1 [Entinostat (MS-275)] | 3.47 | 2.57 | 2.22 | 3.25 | 2.93 | 2.57
C[n+]1cc2c3c(ccc2c2ccc4cc5c(cc4c21)OCO5)OCO3 [Sanguinarine chloride] | 5.34 | 5 | 7.6 | 6.48 | 4.82 | 5.76
O=c1[nH]c(=O)n([C@H]2C[C@H](O)[C@@H](CO)O2)cc1C(F)(F)F [Trifluridine] | 2.89 | 3.28 | 2.74 | 1.07 | 3.56 | 2.85
OC[C@H]1O[C@@H](c2ccc(Cl)c(Cc3ccc(O[C@H]4CCOC4)cc3)c2)[C@H](O)[C@@H](O)[C@@H]1O | 0.965 | 0.753 | 1.39 | 0.912 | 0.52 | 0.801
CC(C)Nc1cc(-c2c[nH]c(C(=O)N[C@H](CO)c3cccc(Cl)c3)c2)c(Cl)cn1 | 2.42 | 4.11 | 3.64 | 3.51 | 1.79 | 3.1
CNC(=O)[C@@H](NC(=O)[C@H](CC(C)C)[C@H](O)C(=O)NO)C(C)(C)C [Marimastat (BB-2516)] | 1.09 | 2.02 | 1.14 | 1.06 | 0.866 | 1.4
N.N.O=C([O-])C[O-].[Pt+2] [Nedaplatin] | 3.19 | 2.86 | 4.02 | 3.24 | 2.92 | 2.99
CN(C)[C@@H]1C(O)=C(C(N)=O)C(=O)[C@@]2(O)C(O)=C3C(=O)c4c(O)ccc(Cl)c4[C@@](C)(O)[C@H]3C[C@@H]12 [Chlortetracycline HCl] | 1.45 | 0.912 | 1.04 | 0.904 | 0.464 | 1.05
OCC(O)CN1CCN(c2ccccc2)CC1 (centres undefined) [Dropropizine] | 1.11 | 1.8 | 1.39 | 1.1 | 0.735 | 1.98
Cc1ccccc1N1C(=O)c2cc(S(N)(=O)=O)c(Cl)cc2NC1C (centres undefined) [Metolazone] | 1.06 | 0.914 | 1.26 | 0.909 | 0.715 | 1.05
CC(C)C[C@H](NC(=O)CNC(=O)c1cc(Cl)ccc1Cl)B(O)O | 5.04 | 3.61 | 5.19 | 3.83 | 4.44 | 4.31
